Most compounds without a hit are left out; they make up all but 21% or so of the library.
Cycloheximide cs: counter-screen for Shiga toxin inhibitors: cycloheximide protein synthesis inhibition | cell reporter, cycloheximide protein synthesis inhibition counterscreen | max response, % | 300,000 tested, 12% active; in the data active = max response mostly above about 13%, no sharp cut-off; inactive = mostly below about 14%; note: read at 38.3 µM for the half of the compounds with a filed dose; 0% is about no effect
Shiga inhibitor: Shiga toxin inhibition; Vero cells, Shiga toxin protein synthesis inhibition reporter; 290,000 tested, 9.2% active; AID 2315; inhibition, % at 38.7 µM; in the data active = inhibition mostly above about 28%, no sharp cut-off; inactive = mostly below about 43%; note: 0% is about no effect
HCV inh: blocks hepatitis C virus; Huh7.5.1 HCVcc-Cre infection, luciferase reporter, 44 h; Potency, µM (series often up to 41.8 µM), inactives show at the highest dose activity change, negative = inhibition, hits mostly inhibitors; 340,000 tested, 3.4% active; AID 651820; note: potency is the fitted concentration of half-maximal effect; % is set by controls: 0 for no effect and ±100 for the full control effect
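A cell-based infection assay in which seeded cells (1,000 per well) receive test compound after 4 h, are inoculated with HCVcc-Cre at approximately 0.5 moi, and are incubated 44 h before luminescence detection.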
HCMV antiviral: human cytomegalovirus inhibition; AID 1259415; 410,000 tested, 4.5% active; HFF cells, HCMV-luciferase reporter, 72 h; stronger effect = lower value; activity change, negative = inhibition, % at 57.5 µM; in the data active = activity change below about -60%; inconclusive = no clear call, values can overlap the other calls; inactive = above about -39%; note: % is set by controls: 0 for no effect and ±100 for the full control effect
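Luciferase read-out from HCMV-luciferase-infected HFFs (MOI 1 PFU/cell) 72 h post infection at 37C; compounds added after 16 h cell attachment; activity normalized between buffer-only basal and Salinomycin (10uM) inhibitor controls.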
Pf growth 96h: P. falciparum growth inhibition at 96 hour, primary screen for plastid delayed-death inhibitors. 320,000 tested, 6.9% active. Potency, µM (doses to about 28.7 µM), without a hit: top-dose activity change, negative = inhibition, most hits filed as inhibitors. AID 504834. P. falciparum luciferase reporter growth, 96 h; note: potency is the fitted concentration of half-maximal effect; % is set by controls: 0 for no effect and ±100 for the full control effect
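Erythrocytes infected with luciferase-expressing P. falciparum were dispensed at 2% hematocrit and 0.05% parasitemia (final), then incubated with compounds 96 hours at 37 C in 5% CO2. Luminescence after detection reagent addition reported growth.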
Pf growth 48h: inhibits P. falciparum growth in the first generation, 48 h; P. falciparum luciferase growth in erythrocytes, 48 h; 310,000 tested, 5.9% active; Potency, µM (top dose mostly 28.7 µM), for the others: top-dose activity change, negative = inhibition, usual class: inhibitors; note: potency is the fitted concentration of half-maximal effect; % is set by controls: 0 for no effect and ±100 for the full control effect
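First compound was added to culture medium, then infected red cells at 0.1% parasitemia and 2% hematocrit (final). After incubation at 37 C under 5% CO2, luciferase detection reagent was dispensed and light output recorded.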
* = called active by the depositor; u = inconclusive; x = no result shown; [ ] = remark or other dose. Unless noted, calls come from the whole dose curve; as a rule, active = well fitted inhibition curve with a large enough effect; inconclusive = small, poorly fitted or top-dose-only effect, or another doubt; inactive = no such curve, though single readings can be large or run the other way.

SMILES | Cycloheximide cs | Shiga inhibitor | HCV inh | HCMV antiviral | Pf growth 96h | Pf growth 48h
CCCCCCCCCCCCCC[n+]1ccc(C)cc1 | x | x | x | x | 0.85µM* | 0.85µM*
O=C(Nc1ccc([N+](=O)[O-])cc1)Nc1ccon1 | -1 | -5 | -1% | -86* | 14% | -6%
CC(C)c1ccc(/C=C/C(=O)NCCCc2ccccc2)cc1 | 7 | 22 | 3% | -40 | 46% | -2%
O=C(CN(c1cccc(Br)c1)S(=O)(=O)c1ccccc1)N/N=C/c1cc([N+](=O)[O-])ccc1O | x | x | u | -94* | x | x
O=C(CN1CCOCC1)Nc1ccc(OC(F)(F)F)cc1 | 21* | 28 | 1% | 29 | -12% | 35%
Cc1nc2ccccc2c(=O)n1/N=C/c1ccco1 | 11 | 13 | 13% | -20 | u | 35%
C#CCNC(=O)c1cc2c(Br)ccc(Br)c2nc1N | x | x | x | 3 | x | x
O=C(CN1C(=O)/C(=C/c2ccco2)SC1=S)Nc1ccc(O)c(C(=O)O)c1 | -3 | -5 | 17% | -6 | 15µM* | 11%
COc1ccc(NC(=O)c2oc3ccc(S(=O)(=O)N(C)C4CCCCC4)cc3c2C)cc1 | x | x | x | -72* | x | x
COC(=O)[C@@H](Cc1ccccc1)N(Cc1ccccc1)S(=O)(=O)N(Cc1ccccc1)[C@H](Cc1ccccc1)C(=O)OC | x | x | -14%[8.37 µM] | -96* | x | x
CCN1CCc2nc(NC(=O)C(c3ccccc3)c3ccccc3)sc2C1 | -2 | -26 | 3% | -3 | 8.3µM* | x
CCOc1ccccc1NC(=O)CSc1ccc(-c2sc(C)nc2C)nn1 | -1 | -3 | u | u | 10µM* | u
Cc1ccc(CN2CCN(C(=O)c3ccco3)CC2)cc1 | -3 | 11 | -8% | 5 | u | u
COc1ccc(CN2CCCC(C(=O)c3ccc(Cl)cc3)C2)c(O)c1 (stereo not drawn) | -3 | -12 | u | 52 | -72% | 0.83µM*
Cc1cc(C)nc(Nc2ccc(Br)cc2C(=O)O)n1 | -6 | -8 | 2% | -19 | u | 15%
O=C(Nc1ncc(Cc2cccc(Cl)c2Cl)s1)C1CCCO1 (stereo not drawn) | 47* | 101* | 7% | 0 | 8% | 68%
Cc1ccc(OCCCCNC(C)c2ccccc2)c(C)c1 (stereo not drawn) | -5 | x | 10µM* | 12 | u | u
COc1cccc(NC(=O)c2sc3nc(C)c(C(=O)Nc4ccc(C)cc4C)c(-c4ccc(Br)cc4)c3c2N)c1 | x | x | x | 8 | x | x
COc1ccc(-c2nnc3n2N=C(c2ccc(OC)c(OC)c2)CS3)c(OC)c1 | 0 | 15 | x | x | x | x
CN(CCc1ccccn1)C1CCCN(S(=O)(=O)c2ccccc2)C1 (stereo not drawn) | -2 | -4 | -3% | -9 | 78% | 2%
COc1ccc(CCNC(=O)CC(=O)N/N=C/c2ccc(Br)cc2)cc1OC | 0 | 37 | -22% | 3 | 3% | 3%
Cc1ccc(-c2nc3ccccc3c(=O)n2-c2cccc(C)n2)cc1 | 1 | 10 | -10% | -85* | 268% | -9%
O=C(CCn1c2c(c3ccccc31)CCCC2)NNC(=O)c1ccc([N+](=O)[O-])cc1 | 0 | -4 | u | -10 | -2% | -2%
CCOc1ccccc1OCCCC(=O)N1CCN(S(=O)(=O)c2ccc(Cl)cc2)CC1 | x | x | -14% | -4 | u | 13µM*
CC(=O)c1cccc(NC(=O)Nc2c(C)nn(C)c2C)c1 | -3 | -4 | 8% | u | -13% | 19%
SMILES | Cycloheximide cs | Shiga inhibitor | HCV inh | HCMV antiviral | Pf growth 96h | Pf growth 48h
CCN(CC)C(=O)c1sc2c(c1C)c(=O)n(-c1ccc(C)c(C)c1)c(=O)n2Cc1cccc(Cl)c1 | x | x | x | -14 | x | x
O=C(COc1ccccc1)Nc1nc(-c2cccnc2)cs1 | x | x | -12% | 0 | u | u
Cc1nc(-c2ccc(F)cc2)c(CC(=O)N(C)CC(=O)Nc2ccc(Cl)c(C(F)(F)F)c2)s1 | x | x | -12% | 29 | x | x
CN1C[C@@H](CO)C=C2c3cccc4[nH]cc(c34)CC21 (stereo partly drawn) | -8 | -4 | x | x | x | x
CCCCC(c1nnnn1C(C)C)N1CCN(C(=O)c2ccco2)CC1 (stereo not drawn) | -1 | -5 | -2% | -3 | 12% | -13%
O=C(NCc1ccco1)c1sc2ccccc2c1Cl | 25* | 84* | u | 4 | 3.3µM* | 63%
CCN(CC)Cc1c[nH]c2c(C(=O)OC)cccc12 | 20 | 20 | -13% | -13 | 2.6µM* | 0%
Cc1ccc2c(Cl)c(C(=O)NCCCN3CCOCC3)sc2c1 | x | x | x | 48 | x | x
CCC(=O)Oc1ccc(/C=C(\C#N)c2nc3ccccc3[nH]2)cc1OC | x | x | x | 34 | x | x
Cc1ccc2nc(SCC(=O)NCc3ccccc3)nc(=O)n2c1 | x | x | 13% | -40 | 49% | 21%
Cc1c(NC(=O)c2cc(-c3ccccc3)on2)c(=O)n(-c2ccccc2)n1C | -1 | -25 | 6% | -36 | -17% | 4%
CCn1cc(C(=O)c2ccccc2)c2ccccc21 | 2 | -22 | x | -7 | u | x
O=c1c2ccccc2nc(C[n+]2ccccc2)n1-c1cccc(C(F)(F)F)c1 | -2 | 48 | -3% | -6 | 12µM* | -18%
CCCCn1c(N)c(N(CC)C(=O)c2cccs2)c(=O)[nH]c1=O | x | x | -2% | -61* | x | x
CCc1ccc(C(=O)CCC(=O)Nc2cccc(S(=O)(=O)N3CCCCC3)c2)cc1 | x | x | 10µM* | -29 | u | u
CCOC(=O)c1c(C=O)c2ccccc2n1Cc1ccccc1F | 7 | 30 | -4% | -7 | 1% | u
Nc1c(C(=O)NCCN2CCOCC2)c2nc3ccccc3nc2n1-c1cccc(F)c1 | -1 | -11 | u | u | u | x
CCCC1=NN2C(=N)/C(=C\c3ccc(OCCOc4ccc(NC(C)=O)cc4)c(OC)c3)C(=O)N=C2S1 | 3 | -8 | 0% | -33 | u | -11%
CCN1CCc2nc(NC(=O)CC(c3ccccc3)c3ccccc3)sc2C1 | -4 | -1 | u | -9 | 10µM* | 5.9µM*
CCOC(=O)CCS(=O)(=O)c1nc(-c2ccccc2)cc(C(F)(F)F)n1 | -6 | -14 | 10µM* | x | x | 13%
Cc1ccc(NC(=O)c2cc(-c3ccco3)on2)cc1 | 41* | 133* | 2% | 11 | 7% | 350%
CCOC(=O)NC(C(Cl)(Cl)Cl)S(=O)(=O)c1ccccc1 (stereo not drawn) | 18* | 50* | 1% | 22 | -3% | -22%
COC(=O)CCNC(=O)c1ccc2nc(Cc3ccc(OC)cc3)oc2c1 | x | x | 27% | 35 | x | x
Cn1c(C(=O)NCCC2=CCCCC2)cc2c(=O)n3ccccc3nc21 | 2 | 11 | u | 20 | 6.6µM* | 73%
Cc1ccccc1CC1(CO)CCCN(Cc2ccn[nH]2)C1 (stereo not drawn) | 2 | -14 | 0% | 26 | 12µM* | 2%
